Compound activity from PubChem.
Hits are enriched below; roughly 5.7% of the tested compounds scored in any of these assays.
PI4K2A block = qHTS for small molecular inhibitors of PI4K2A; Phosphatidylinositol 4-kinase type 2-alpha (Homo sapiens), Q9BTU6; purified PI4K2A, ADP-Glo luminescence, 1 h; stronger effect = lower value; activity change, negative = inhibition, % at 76.9 µM; 420,000 tested, 0.13% active; in the data active = activity change below about -50%; inconclusive = mostly about -30% to -49%;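 also: -100% = wells without enzyme as full effect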
Target sequence (Q9BTU6 whole entry, looked up): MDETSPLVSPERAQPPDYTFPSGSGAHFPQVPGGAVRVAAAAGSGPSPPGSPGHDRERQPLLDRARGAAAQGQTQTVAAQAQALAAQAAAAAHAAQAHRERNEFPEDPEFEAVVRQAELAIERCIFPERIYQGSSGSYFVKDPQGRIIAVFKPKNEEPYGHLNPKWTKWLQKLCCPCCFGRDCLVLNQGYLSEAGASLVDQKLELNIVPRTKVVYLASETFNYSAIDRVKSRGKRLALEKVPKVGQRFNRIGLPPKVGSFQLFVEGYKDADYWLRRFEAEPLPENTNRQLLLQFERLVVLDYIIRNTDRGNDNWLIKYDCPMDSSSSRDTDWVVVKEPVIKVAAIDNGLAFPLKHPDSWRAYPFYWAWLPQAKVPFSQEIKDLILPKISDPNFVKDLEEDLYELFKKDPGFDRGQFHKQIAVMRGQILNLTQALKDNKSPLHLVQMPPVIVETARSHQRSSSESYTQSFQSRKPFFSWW
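ADP-Glo luminescence measured ADP generated by PI4K2A enzyme (4 ug/mL before mixing) with 1.2 mM PI substrate (pre-mix) and 300 microM ATP (pre-mix). Tris pH7.5 buffer with MgCl2, Triton X-100; 1 h reaction at ambient temperature.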
Giardia killer = Small Molecules that selectively kill Giardia lamblia: qHTS. Giardia lamblia trophozoite viability. activity change, % at 7.66 µM, hits read low. 340,000 tested, 0.15% active; in the data active = activity change below about -80%; inconclusive = between about -30% and that limit;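 also: parasites exposed to compound for two days anaerobically before the ATP read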
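Compounds were tested on trophozoites seeded at 100 cells/well and held 48 hrs at 37 deg C anaerobically. An ATP-based luminescent kit measured the remaining live cells.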
KB-V1 MDR tox = qHTS assay for MDR1-selective chemotherapeutics: Primary screen using the drug-selected MDR subline cells KB-V1; Potency, µM (doses to about 46.1 µM), most hits filed as cytotoxic; KB-V1 MDR cells viability, CellTiter-Glo, 72 h; AID 1347076, 2019; 400,000 tested, 3.4% active; also: potency is read from the fitted curve at half-maximal effect; nearly all actives have a fitted effect of over 60% in size
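qHTS viability screen in drug-selected KB-V1 MDR cells: 72 h compound treatment at 37 degrees C, ATP luminescence end point.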
KB-3-1 cytotox = qHTS assay for MDR1-selective chemotherapeutics: Primary screen using the parental adenocarcinoma cell KB-3-1; KB-3-1 viability, CellTiter-Glo ATP luminescence, 72 h; Potency, µM (series often up to 46.1 µM), actives largely listed as cytotoxic; 400,000 tested, 1.4% active; AID 1347075, 2019; also: potency is read from the fitted curve at half-maximal effect; nearly all actives have a fitted effect of over 60% in size
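Cytotoxicity measured as CellTiter-Glo luminescence after 72 h at 37 C. Compound titrations were pinned onto drug-naive KB-3-1 parental adenocarcinoma cells grown in DMEM with 10% FBS, and normalized data fitted to concentration-response curves.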
Nrf2 inh = Nrf2 qHTS screen for inhibitors; AID 504444, 2011; 360,000 tested, 2.1% active; Potency, µM (titrated, usually from 46 µM), for inactives: at the highest dose activity change, negative = inhibition, usual class: inhibitors; A549 ARE-Fluc reporter, luciferase luminescence, 18-24 h; also: potency is read from the fitted curve at half-maximal effect; nearly all actives have a fitted effect of over 60% in size
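Concentration-response testing used A549 ARE_Fluc cells at 5000 cells/well. Following an 18-24 h compound incubation, viability was read by fluorescence (Ex 405/Em 525) and luciferase output by luminescence.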
A549 viability = Nrf2 qHTS screen for inhibitors: counterscreen for cytotoxicity. AID 504648, 2011. 390,000 tested, 0.16% active. A549 ARE-Fluc cells, CellTiter-Fluor viability, 18-24 h. Potency, µM (top dose mostly 46 µM), without a hit: top-dose activity change, negative = cytotoxicity, usual class: inhibitors; also: potency is read from the fitted curve at half-maximal effect
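A549 ARE-Fluc cells in 5% FBS OPTI-MEM, 5000 cells/well, rested 2 h then exposed to compounds in concentration-response for 18-24 h at 37 °C. Viability by CellTiter-Fluor fluorescence (Ex 405/Em 525) after 30 min; luciferase luminescence (BugLite, 15 min, RT) read afterwards.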
* = called active by the depositor; i = inactive; ? = inconclusive; · = not tested or not shown. Unless noted, calls follow the shape of the dose curve; as a rule, active = well fitted curve in the direction sought with a large enough effect; inconclusive = small, poorly fitted or top-dose-only effect, or another doubt; inactive = no such curve, though single readings can be large; an effect the other way counts as inactive or inconclusive. Unless noted, % is scaled to controls: 0 for no effect and ±100 for the full control effect.

SMILES | PI4K2A block | Giardia killer | KB-V1 MDR tox | KB-3-1 cytotox | Nrf2 inh | A549 viability
C[C@H](O)[C@@H]1CN2CCc3c([nH]c4c(-c5ccccc5)cccc34)[C@@H]2C[C@@H]1N(C)C(=S)Nc1ccc(C#N)cc1 | -6 | · | · | · | · | ·
Cc1cc(C(=O)COC(=O)c2ccc(O)cc2O)c(C)n1-c1ccccc1 | 1 | 12 | 16µM* | ? | -8% | -11%
N#Cc1nc(-c2ccc(OCc3ccc(Cl)cc3)cc2)oc1N1CCCC1 | · | 17 | ? | i | 7% | -6%
Cc1cccc(C)c1NC(=O)Cn1nc(C)c2sc3ccccc3c2c1=O | 0 | · | i | i | 21µM* | 4%
CCCN1CCN(c2cccc(Nc3nn4c(=O)c5ccccc5nc4s3)c2)CC1 | · | · | i | ? | · | ·
COc1ccc(NC(=S)NCCC(c2ccccc2)c2ccccc2)c(OC)c1 | 8 | -11 | ? | ? | ? | -15%
CCC(C)N(C(=O)CSc1nnc(-c2cccnc2)n1C1CCCCC1)C(C)CC (stereo not given) | -2 | · | · | · | · | ·
CCOC(=O)C1=C(COC(=O)/C=C/c2ccc(OC)cc2OC)NC(=O)NC1C (stereo not given) | 4 | 2 | 6.5µM* | i | -8% | 1%
Cc1cccc(Nc2nc(NCc3ccco3)c3ccccc3n2)c1 | 0 | -9 | 15µM* | ? | ? | -16%
COc1cc(NC(=O)CNS(=O)(=O)c2cccs2)cc(OC)c1OC | -2 | · | ? | i | · | -2%
COc1ccc(C(=O)OCCN2CCN(C3CN(Cc4cn(Cc5cccc(F)c5)nn4)S(=O)(=O)C3)CC2)cc1OC (stereo not given) | -4 | · | · | · | · | ·
COc1ccc(C2Nc3ccccc3C(=O)N2Cc2ccccc2)cc1COc1cccc(C)c1 (stereo not given) | · | · | · | · | -21% | -3%
O=S1(=O)c2ccc(N3CCN(Cc4ccccc4F)CC3)cc2Oc2ccccc2CN1Cc1cn(Cc2cccc(C(F)(F)F)c2)nn1 | 2 | · | · | · | · | ·
CC(=O)N1c2ccc(S(=O)(=O)NCC3CCC(C(=O)Nc4cc(C)ccn4)CC3)cc2CC1C (stereo not given) | -1 | 5 | i | 23µM* | 23µM* | ?
O=C(NC(=S)N1CCN(Cc2ccc3c(c2)OCO3)CC1)c1cccc(Br)c1 | 0 | 2 | 7.3µM* | ? | ? | 5%
CCN1CCN(c2nc(-c3ccccn3)nc3ccccc23)CC1 | -9 | 6 | 5.2µM* | i | 13% | -4%
COc1cccc(C2=NCCc3cc4c(cc32)OCO4)c1OC | 0 | -8 | i | i | ? | -8%
CCc1nnc(N/N=C/c2ccc(N3CCC(C)CC3)c([N+](=O)[O-])c2)n1N | ? | -28 | ? | i | -4% | -9%
COc1cc(C(=O)Oc2c(CN3CCOCC3)cc(Cl)c3cccnc23)cc(OC)c1OC | -21 | 25 | ? | ? | 9% | -4%
CC(C)CC(=O)NC(c1cccs1)c1ccc2cccnc2c1O (stereo not given) | 2 | -6 | i | ? | 21µM* | ?
COc1cccc(N2CCN(c3c4c(nc5ncnn35)CCC4)CC2)c1 | -1 | 4 | ? | 23µM* | 13µM* | -8%
Cc1cccc(NC(=O)c2cccc(N3C(=O)C4C5CCC(C5)C4C3=O)c2)c1C (stereo not given) | -2 | 2 | 8.2µM* | i | 5% | -8%
Cc1cccc(N2CCN(C(=O)c3[nH]c(C(F)(F)F)nc3-c3ccccc3)CC2)c1C | -5 | · | ? | 2.3µM* | · | ·
CC(C)c1ccc(CN(Cc2ccco2)c2cnc(S(C)(=O)=O)nc2C(=O)Nc2ccc(F)cc2)cc1 | -2 | · | i | i | 3% | 4%
O=C(COc1ccc(C(=O)c2ccccc2)cc1)NC1CCCCCC1 | -2 | 8 | 10µM* | ? | -15% | 0%
